# Screens (PubChem)
# Only some compounds are listed: those with a hit (about 1.3% of all), similar ones and a draw of the others.
# COUP-TFII inh – NR2F2 (human) inhibition, primary screen; inhibition, % at 8.6 µM; HEK293T NGFI-A luciferase reporter, luminescence; 370,000 compounds, 0.7% hits; P24468;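 active means inhibition above a per-plate cutoff, mean inhibition of test wells between control levels plus 3 SD, cut at about 38% in these data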;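 further: cells cotransfected with COUP-TFII expression vector driving the NGFI-A reporter; 0% = median of COUP-TF2 test wells and 100% = reporter-only cells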
# LRH-1 inv ag – suppresses constitutive activity of human LRH-1 | O00482 | HEK293T StAR-luciferase reporter, LRH-1 transfected, 24 h | inhibition, % at 3.6 µM | 360,000 compounds, 0.13% hits | AID 602396;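 active means inhibition above the mean inhibition of all tested compounds plus 3 SD, cut at about 73% in these data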;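 further: 0% = DMSO wells and 100% = reporter-only cells lacking LRH-1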
# NCOA3 inh – human NCOA3 inhibition. Q9Y6Q9. HEK293 GAL4-SRC3 luciferase reporter, luminescence. inhibition, % at 3.6 µM. 360,000 compounds, 0.17% hits. AID 588352;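 active means inhibition above a per-campaign cutoff, the mean of all compounds plus 3 SD, cut at about 60% in these data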;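 further: 0% = DMSO-treated cells and 100% = gossypol-treated cells at 36 µM; higher means less SRC3-driven luciferase light from the GAL4 reporter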
# Gli-Sufu block – antagonists of Gli-Sufu signaling; Sufu-KO-LIGHT fibroblasts, Gli luciferase reporter luminescence; inhibition, % at 5 µM; 340,000 compounds, 0.74% hits; AID 588413;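 active means inhibition above about 55%, limit read from the data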;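 further: 0% = DMSO-treated cells and 100% = wells with medium but no cells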
# NCOA1 inh – human NCOA1 inhibition; Q15788; HEK293 GAL4-SRC1 luciferase reporter, luminescence; inhibition, % at 3.6 µM; 360,000 compounds, 0.12% hits; AID 588354;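 active means inhibition above the campaign mean plus 3 SD, with each screening campaign given its own cutoff, cut at about 60% in these data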;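 further: 0% = DMSO treated cells and 100% = gossypol at 36 µM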
# NCOA2 inhibitor – inhibits human steroid receptor coactivator 2. HEK293 GAL4-SRC2 luciferase reporter, luminescence. 370,000 compounds, 0.17% hits. inhibition, % at 9 µM;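 active means inhibition above the mean inhibition of all tested compounds plus 3 SD, set per campaign, cut at about 52% in these data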;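 further: 0% = DMSO treated cells and 100% = cells given Gossypol at 36 µM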
# Target sequence (Q15596 whole entry, looked up, the tested form may be a part): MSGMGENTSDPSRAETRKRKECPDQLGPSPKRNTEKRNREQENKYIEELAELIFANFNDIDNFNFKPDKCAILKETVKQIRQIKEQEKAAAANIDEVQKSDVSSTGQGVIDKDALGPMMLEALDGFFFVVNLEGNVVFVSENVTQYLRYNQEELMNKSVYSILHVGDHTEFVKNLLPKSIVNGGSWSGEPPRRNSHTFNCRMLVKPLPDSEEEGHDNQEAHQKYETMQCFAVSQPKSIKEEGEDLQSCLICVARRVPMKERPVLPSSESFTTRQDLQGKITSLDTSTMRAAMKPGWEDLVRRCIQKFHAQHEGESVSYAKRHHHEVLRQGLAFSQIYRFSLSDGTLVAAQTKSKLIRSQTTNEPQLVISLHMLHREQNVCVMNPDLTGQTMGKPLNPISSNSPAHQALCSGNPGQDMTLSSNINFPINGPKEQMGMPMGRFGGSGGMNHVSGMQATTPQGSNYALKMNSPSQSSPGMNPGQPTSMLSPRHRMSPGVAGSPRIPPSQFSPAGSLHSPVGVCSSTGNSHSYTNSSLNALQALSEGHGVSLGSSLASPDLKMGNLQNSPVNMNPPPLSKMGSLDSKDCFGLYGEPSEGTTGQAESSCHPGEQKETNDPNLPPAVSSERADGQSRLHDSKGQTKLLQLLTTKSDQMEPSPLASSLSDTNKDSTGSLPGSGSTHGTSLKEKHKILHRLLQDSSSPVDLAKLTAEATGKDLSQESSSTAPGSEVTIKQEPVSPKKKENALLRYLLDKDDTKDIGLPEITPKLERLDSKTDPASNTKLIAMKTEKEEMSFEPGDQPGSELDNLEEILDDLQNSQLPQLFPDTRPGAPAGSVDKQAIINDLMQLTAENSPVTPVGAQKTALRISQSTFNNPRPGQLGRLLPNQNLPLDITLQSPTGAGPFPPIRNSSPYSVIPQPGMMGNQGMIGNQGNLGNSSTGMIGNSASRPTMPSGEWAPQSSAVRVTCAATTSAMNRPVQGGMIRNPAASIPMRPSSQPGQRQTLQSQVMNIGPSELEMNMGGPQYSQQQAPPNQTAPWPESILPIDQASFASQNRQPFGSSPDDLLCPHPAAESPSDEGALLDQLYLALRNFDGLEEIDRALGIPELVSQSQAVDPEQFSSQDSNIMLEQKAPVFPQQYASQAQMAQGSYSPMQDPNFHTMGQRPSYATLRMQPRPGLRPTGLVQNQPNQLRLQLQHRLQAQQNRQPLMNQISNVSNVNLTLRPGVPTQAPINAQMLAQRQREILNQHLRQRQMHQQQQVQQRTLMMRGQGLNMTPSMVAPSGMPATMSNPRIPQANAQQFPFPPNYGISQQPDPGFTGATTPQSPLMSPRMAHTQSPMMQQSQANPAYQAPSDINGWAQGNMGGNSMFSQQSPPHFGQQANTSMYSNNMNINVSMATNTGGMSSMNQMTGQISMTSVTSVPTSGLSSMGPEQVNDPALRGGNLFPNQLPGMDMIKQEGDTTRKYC
# Gal4-VP16 ctr – VP16 inhibition counter-screen for COUP-TFII | shares compounds with COUP-TFII inh | HEK293 Gal4-VP16 luciferase reporter, luminescence | inhibition, % at 8.5 µM | 2,500 compounds, 25% hits | AID 687007; in the data active means inhibition above about 13%
# NR2F2 inh conf – confirmation of human COUP-TFII (NR2F2) inhibitors; 2,500 compounds, 45% hits; HEK293 NGFI-A luciferase reporter, luminescence; inhibition, % at 8.5 µM; AID 687008; shares compounds with COUP-TFII inh;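 active means mean inhibition over three repeats above a set limit taken from the earlier primary screen, cut at about 38% in these data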;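 further: 100% = cells given the luciferase reporter alone without the COUP-TF2 vector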
# * hit, by the source's call; . = not tested or not shown.
SMILES,COUP-TFII inh,LRH-1 inv ag,NCOA3 inh,Gli-Sufu block,NCOA1 inh,NCOA2 inhibitor,Gal4-VP16 ctr,NR2F2 inh conf
CCc1ccc(/C=C2\SC(=S)N(CCCC(=O)Nc3ccccc3C(=O)O)C2=O)cc1,-6.3,7.5,0.8,6.7,-0.5,21.8,.,.
O=C(Cc1ccccc1)NC1CCCCN(Cc2cccc(Cl)c2)C1=O (stereo unspecified),-2.4,.,.,.,.,-8.0,.,.
O=C(Nc1ccncc1)c1cccc(S(=O)(=O)N2CCN(c3ccc(F)cc3)CC2)c1,47.3*,24.7,16.8,32.0,21.9,23.2,7.2,30.9
O=C(Nc1ccc(S(=O)(=O)N2CCCC2)cc1)c1ccc2c(=O)n3c(nc2c1)CCCCC3,-13.2,8.2,26.9,22.6,-22.1,-6.8,.,.
O=C(Nc1cccc(Br)c1)c1ccc(Cl)c(S(=O)(=O)N2CCOCC2)c1,58.6*,5.9,21.5,20.1,16.7,30.8,-5.7,57.3*
Cc1ccc(NC(=O)NNC(=O)COc2ccc([N+](=O)[O-])cc2)cc1C,3.2,-20.7,22.0,28.2,4.1,4.4,.,.
N#Cc1cc2cc3c(cc2nc1SCC(=O)N1CCOCC1)OCCO3,46.4*,26.0,29.6,37.1,-13.8,12.5,24.2*,59.0*
Brc1ccc(-c2nn3c(-c4ccccc4)nnc3s2)o1,7.6,.,.,.,.,7.5,.,.
COc1ccccc1NC(=O)c1cccc(S(=O)(=O)N2CCN(c3ccccc3)CC2)c1,42.1*,4.7,-43.2,8.2,5.0,16.0,-5.2,5.6
CCc1ccc(S(=O)(=O)Nc2cc3c(cc2C)n(C)c(=O)n3C)cc1,40.6*,36.9,16.1,65.2*,-3.9,10.1,11.0,26.1
Cc1ccc(CN2CCCCC(NC(=O)c3c(F)cccc3F)C2=O)cc1 (stereo unspecified),-26.8,.,.,.,.,-45.0,.,.
CCOCCCNC(=S)N1CCN(c2nc(-c3ccc(F)cc3)cs2)CC1,59.2*,5.2,2.7,20.7,14.5,23.2,-6.0,41.5*
CCN(CC)S(=O)(=O)c1cccc(C(=O)Nc2nc3cc4c(cc3s2)OCCO4)c1,58.1*,4.8,23.4,-7.3,5.8,16.4,-9.4,32.4
c1ccc(-c2ccc(CNc3nc(-c4ccccn4)nnc3-c3ccccc3)cc2)cc1,55.1*,.,.,.,.,.,-1.9,18.4
O=C(CN1CCOCC1)Nc1nc(-c2ccc3c(c2)CCN3S(=O)(=O)c2ccccc2)cs1,42.4*,-2.6,24.8,12.3,9.4,15.9,0.1,14.8
S=C(NCc1ccc(Cl)cc1)Nc1ccccc1,-2.7,0.0,10.2,26.2,-8.4,6.1,.,.
C=CCn1c(SCC(=O)Nc2sccc2C(N)=O)nc2sc(CC)cc2c1=O,41.6*,5.7,-27.0,15.3,9.8,6.5,1.5,17.3
Cc1cc(-c2n[nH]c(=S)n2N=Cc2ccc(OCc3ccccc3)cc2)n[nH]1,-43.3,.,.,.,.,-19.9,.,.
Cc1cnc(NC(=O)COc2ccccc2Cl)s1,41.4*,-74.5,-11.6,-70.3,-28.7,34.3,-27.5,4.2
O=C1CN(C(=O)c2ccccc2F)c2ccccc2N1,6.3,-13.4,9.2,-2.5,6.9,-9.9,.,.
CC(C)(N[C@@H](Cc1c[nH]c2ccccc12)C(=O)NCC(c1ccccc1)c1ccccc1)C(=O)NC1CCCCC1,12.0,.,.,.,.,.,.,.
COc1cc(C(=O)N(C)CCOc2ccccc2)ccc1OCC(=O)Nc1cccc(C(F)(F)F)c1,56.7*,-13.8,14.0,-2.0,6.3,28.4,8.4,21.7
N=C1C=CC(=C(c2ccc(N)cc2)c2ccc(N)cc2)C=C1,45.6*,46.0,55.2,50.6,30.1,-19.0,14.1*,62.9*
COc1ccc(S[C@]2(C(=O)N(C)C)CC(=O)N[C@@H]2c2ccc(OC)cc2)cc1,-23.6,.,.,.,.,-21.0,.,.
CC(C)c1ccc(/C=C(\c2nc3ccccc3[nH]2)S(=O)(=O)c2ccccc2)cc1,40.3*,57.4,73.5*,-22.1,28.2,53.0*,30.7*,27.1
SMILES,COUP-TFII inh,LRH-1 inv ag,NCOA3 inh,Gli-Sufu block,NCOA1 inh,NCOA2 inhibitor,Gal4-VP16 ctr,NR2F2 inh conf
C[C@H]1COc2cc(Br)ccc2S(=O)(=O)N1Cc1cn(Cc2ccc(Cl)cc2)nn1,-12.2,.,.,.,.,18.3,.,.
CCCn1c(NC(=O)c2cccc(S(=O)(=O)N3CCCC3)c2)nc2ccccc21,44.6*,14.1,39.0,-7.0,10.3,20.8,-6.3,27.5
COC(=O)[C@]12C[C@H](CC(=O)NCc3cccc(C(F)(F)F)c3)C(=O)N(Cc3ccc(Cl)cc3Cl)C1=C[C@H](C(C)(C)C)O[C@@H]2C,0.1,.,.,.,.,9.3,.,.
CCOC(=O)N1CCN(C(=O)C(NC(=O)c2ccc(C(C)(C)C)cc2)C(C)C)CC1 (stereo unspecified),39.8*,9.6,1.4,.,-6.6,25.6,-4.0,0.1
Cc1cc(C)cc(NC(=O)OC2CC3CC2[C@H]2CCCCN2[C@H]3Cc2ccccc2)c1 (stereo partly specified),-19.5,.,.,.,.,18.5,.,.
O=S(=O)(c1ccc(F)c(F)c1F)N1CCN(c2ncnc3sccc23)CC1,40.3*,26.5,-8.2,26.5,11.3,21.3,-1.7,31.8
Cc1ccc(C(=O)NC2CCCc3c2cnn3-c2ccc(F)cc2F)cn1 (stereo unspecified),56.1*,25.6,-9.4,.,25.8,29.1,5.2,59.4*
COc1ccc(S(=O)(=O)Nc2cc(Sc3ncn[nH]3)c(O)c3ccccc23)cc1,67.2*,.,.,.,.,61.1*,12.9*,20.5
Nc1ccc2c(c1)C(=O)C(=O)c1ccccc1-2,102.1*,105.4*,93.2*,19.3,84.8*,94.5*,97.1*,109.7*
CC(=O)CCSc1ncnc2sc(-c3ccccc3)cc12,-26.3,-166.1,-67.7,-75.1,-109.6,-74.2,.,.
N#Cc1ccccc1N1CCN(C(=O)C2CCN(c3ncnc4c3sc3cccc(F)c34)CC2)CC1,57.6*,.,.,.,.,13.1,-8.2,27.7
CCOC(=O)C(=CNc1ccc(-c2ccco2)c(Cl)c1)C(=O)OCC,16.9,14.5,8.1,-7.9,0.9,-9.1,.,.
COc1cccc(NC(=O)C2CCN(S(=O)(=O)c3ccc(N4CCCC4=O)cc3)CC2)c1,17.7,-2.7,3.8,.,-0.9,-13.4,.,.
COC(=O)[C@]12C[C@H](CC(=O)N3CCN(C(=O)c4ccco4)CC3)C(=O)N(CCc3ccc(OC)c(OC)c3)C1=C[C@H](C1CCCC1)O[C@@H]2C,-2.7,.,.,.,.,25.1,.,.
Cc1ccccc1-n1ncc2c(SCC(=O)NC3CCCC3)ncnc21,46.3*,28.7,22.2,21.5,2.6,27.0,-5.6,24.4
COc1ccc(-n2c(-c3ccc(Br)cc3)c[n+]3c2CCc2ccccc2-3)cc1,38.1*,64.6,46.8,86.2*,4.7,17.4,20.9*,30.9
